The record followed here is PubChem BioAssay AID2685 (National Center for Advancing Translational Sciences (NCATS), 2010).

The whole screen tested about 320,000 compounds, of which about 2,100 (0.66%) were called active. Another 53% or so got no clear call; they are omitted. Calls come from the whole dose curve; as a rule, active = well fitted inhibition curve with a large enough effect in the signal ratio, with a control signal flat (not every such curve was filed as active); inconclusive = small, poorly fitted or top-dose-only effect, or effect the other way, or a change in a side signal; inactive = flat fitted curve, though single readings scatter; the % refers to the signal ratio. What follows is part of a selection rich in actives, with near analogues and random picks from the rest.
Potency is the fitted concentration of half-maximal effect.

A short description of the assay: qHTS Assay for Lipid Storage Modulators in Drosophila S3 Cells.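 For cell number change: cells counted by Cell Tracker Red CMTPX staining in the red channel.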 For lipid storage change, negative = inhibition: % is set by controls: 0 for no effect and ±100 for the full control effect. To be noted: BODIPY lipid droplet fluorescence, 18-24 h, cells fed with added oleic acid; cell number change: measured here: cell count max response; series mostly up to 46.1 µM. In outline: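 Drosophila S3 cells loaded with oleic acid (400 uM, as added) and compounds at several concentrations; lipid droplets imaged by 488-nm laser-scanning cytometry, 500–530 nm intensity and object ratio to cell channel. Percent activity normalized to 20 uM Triacsin C.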
As for `O=C(NC(NC(=S)Nc1c(Cl)cccc1Cl)C(Cl)(Cl)Cl)c1cccc([N+](=O)[O-])c1` (stereo not drawn), the Potency was 3.66 µM (active) and the cell number change was 18.3%.
For `COc1ccc(N2CCN(C(=O)CN3C(=O)NC(C)(C4CC4)C3=O)CC2)cc1` (stereo not drawn), in that order: “inactive” and -22.3%.
Take `O=C(NCc1ccc(F)cc1)c1cc2c(s1)CS(=O)(=O)C2`: the Potency result is “inactive” and the cell number change was -3.83%.
For `COc1ccc(CC(=O)OCC(=O)N2N=C(c3ccccc3)CC2c2ccc(OC)cc2)cc1` (stereo not drawn), in that order: “inactive” and 9.3%.
For `CCOc1ccccc1NS(=O)(=O)c1ccc2c(c1)N(C)CCO2`, in that order: 7.31 µM (active) and -20.1%.
For `O=C1c2cc(Cl)ccc2OC2(CCNCC2)C12CC(c1ccccc1)=NO2` (stereo not drawn), in that order: “inactive” and 8.66%.
`CCOc1ccc(S(=O)(=O)NCc2csc(C)n2)cc1`: the Potency result was “inactive”.
On to `OCC1(CCc2ccccc2)CCN(Cc2ccccc2Cl)CC1`, for which the Potency result was “inactive” and the cell number change was 4.39%.
For `CC(C)c1ccc(NC(=O)C2C3C=CC4(O3)C2C(=O)N(CCCN2CCCCC2)C4C(=O)NC2CCCCC2)cc1` (stereo not drawn), in that order: “inactive” and 2.7%.
Turning to `CCOC(=O)C1=C(CN2CCSCC2)NC(=O)NC1c1cccc([N+](=O)[O-])c1` (stereo not drawn), the Potency result was “inactive” and the cell number change was -8.36%.
For `Cc1ccc(/C=N/NC(=O)CSc2nc3ccccc3[nH]2)o1`, in that order: “inactive” and 23.1%.
Consider `CCOC(=O)c1[nH]c(C)c(C(=O)NC2CCCCC2)c1C`, for which the Potency entry was “inactive” and the cell number change was -4.45%.
For `CCc1cc(Br)ccc1NC(=S)NCCc1ccccc1`, in that order: “inactive” and -12.4%.
In the case of `COc1ccc(-n2c(=O)c(CCC(=O)N3CCN(c4ccccc4O)CC3)nc3ccccc32)cc1`, the Potency result was “inactive” and the cell number change turned out to be -25.6%.
For `COc1ccc(OC)c(CNc2ncc(-c3ccc(F)cc3)n2C)c1`, in that order: 32.6 µM (active) and -16.1%.
Turning to `COc1ccc(/C=C/C(=O)N2CCN(c3ccccn3)CC2)c(OC)c1OC`, the Potency result was “inactive” and the cell number change came to 5.19%.
Take `CCn1cc(CN2CCN(Cc3ccc(OC)c(C)c3C)C(CCO)C2)c(C)n1` (stereo not drawn): the Potency result is “inactive” and the cell number change was determined as 2.86%.
`CN(C(=O)CSc1nc2sc3c(c2c(=O)n1C)CCC3)C1CCS(=O)(=O)C1` (stereo not drawn): the Potency entry is “inactive” and the cell number change was determined as -5.19%.
For `CCC1CN(C(=O)N2CCC(C(=O)NCCc3ccccc3OC)CC2)c2ccccc2O1` (stereo not drawn), in that order: 6.51 µM (active) and 13.3%.
On to `CCOC(=O)c1n[nH]c(=O)c2ccccc12`, for which the Potency entry was “inactive” and the cell number change is -14.5%.
Consider `O=C(c1ccccc1)N1CCCc2ccccc21`, for which the Potency result is “inactive” and the cell number change worked out at 0.741%.
With `COc1cccc(C2CC(c3cccs3)=NN2C(=O)CSc2nc3ccccc3o2)c1OC` (stereo not drawn), the Potency entry is “inactive” and the cell number change was 8.7%.
As to `CC(C)c1ccc(/C=N/NC(=O)CC(=O)NC2CCCCC2)cc1`, the Potency entry was “inactive” and the cell number change was 0.119%.
For `CCc1nn(C(CC)C(=O)NCc2cccs2)c(=O)c2cc3occc3n12` (stereo not drawn), in that order: “inactive” and -4.96%.
For `Nc1nonc1-n1nnc(C(=O)N/N=C/c2ccoc2)c1-c1ccccc1`, in that order: “inactive” and 11.3%.
For `Cc1cccc(N2CCN(C(=O)C(NS(=O)(=O)c3cccs3)c3ccccc3)CC2)c1C` (stereo not drawn), in that order: “inactive” and -2.06%.
For the molecule `CCCCn1c(N)c(N(CCOC)C(=O)C2CCN(S(=O)(=O)c3ccc(C)cc3C)CC2)c(=O)[nH]c1=O`, the lipid storage change, negative = inhibition is 17.2% [at 0.0737 µM] (inactive).
Turning to `O=C(CSc1nc2ccccc2nc1N1CCCC1)Nc1ccc(F)cc1`, the Potency result is “inactive” and the cell number change amounted to 7.49%.
Take `COc1ccc(-n2c(=S)[nH]c3cc(C(=O)NCc4ccccc4)ccc3c2=O)c(OC)c1`: the Potency entry is “inactive” and the cell number change is 8.56%.
For `Cc1ccc(-n2ncc(C(=O)N3CCN(C(=O)c4ccco4)CC3)c2-n2cccc2)cc1`, in that order: “inactive” and -13.4%.
For the molecule `O=C1NCC(COCc2ccco2)O1` (stereo not drawn), the Potency was 16.4 µM (active) and the cell number change is 0.961%.
For `CC(CC(=O)N1CCN(c2ccccc2)CC1)S(=O)(=O)c1ccc2c(c1)NC(=O)CS2` (stereo not drawn), in that order: “inactive” and -1.91%.
For `COc1ccc(S(=O)(=O)N2CCCCC2)cc1NC(=O)CSc1nccn1C`, in that order: “inactive” and -6.22%.
Turning to `CC(C)c1nnc(NC(=O)c2ccc3ccccc3c2)s1`, the Potency entry was “inactive” and the cell number change was -0.433%.
`CSCCC(NC(=O)c1ccco1)C(=O)N(C)CC(=O)Nc1c(Cl)cccc1Cl` (stereo not drawn): the Potency entry is “inactive”.
Regarding `COC(=O)c1cc(C)sc1NC(=O)CN1CCN(C(=O)c2ccco2)CC1`, the Potency is 1.84 µM (active) and the cell number change amounted to 3.78%.
For `C=CCn1c(=S)[nH]c2cc(C(=O)NCCc3ccc(S(N)(=O)=O)cc3)ccc2c1=O`, in that order: “inactive” and 16.5%.
For `CCN1C(=O)[C@@H]2[C@@H](c3ccc(-c4ccccc4)cc3)N3CCCC[C@@]3(C(=O)OC)[C@@H]2C1=O`, in that order: “inactive” and 15.8%.
With `CN(C)CC(=O)N1c2ccccc2CCc2ccc(NC(=O)c3ccc(N)cc3)cc21`, the Potency result was “inactive”.
Consider `Cc1ccc(CC(=O)Nc2ncc([N+](=O)[O-])s2)cc1`, for which the Potency entry is “inactive” and the cell number change is 2.17%.
For `CN(Cc1ccc2c(c1)OCO2)C(=O)c1cc(-c2ccccc2)c(N2CCOCC2)s1`, in that order: “inactive” and -5.64%.
For `Cn1c(SCC(=O)Nc2ccc(Cl)cc2F)nnc1-c1ccco1`, in that order: 23.1 µM (active) and 9.91%.
Regarding `Cc1cccc(NC(=O)CSc2nc3ccccc3o2)c1`, the Potency entry was “inactive”.
`Clc1ccc(OCc2cn3cccnc3n2)c2ncccc12`: the Potency result was “inactive”.
With `CCOC(=O)C1=C(C)NC2=C(C(=O)CCC2)C1c1cccs1` (stereo not drawn), the Potency entry was “inactive” and the cell number change is 25.2%.
As to `CCOc1ccc(N=NC2C(=O)N(C(N)=S)N=C2C)cc1` (stereo not drawn), the Potency was 2.31 µM (active) and the cell number change is -27.4%.
In the case of `NNC(=O)/C(=C\c1ccc(Br)cc1)NC(=O)c1cccs1`, the Potency entry is “inactive” and the cell number change was 2.9%.
For `COc1cc(/C=N/n2c(-c3cc(C)[nH]n3)n[nH]c2=S)ccc1O`, in that order: “inactive” and 4.27%.
For `CC(C)C(NC(=O)c1ccccc1)C(=O)OCn1nnc2ccccc2c1=O` (stereo not drawn), in that order: 16.4 µM (active) and -15.7%.
For `COc1ccc(C2CC(c3ccccc3)=NN2C(=O)COC(=O)CNC(=O)c2ccccc2)cc1` (stereo not drawn), in that order: 14.6 µM (active) and 17%.
On to `Nc1ncc(-c2nnnn2-c2ccc(Cl)cc2)c(-c2ccc(Cl)cc2)n1`, for which the Potency entry was “inactive” and the cell number change is 22.6%.
Take `CCCC(O)(CCC)C(=O)NN(C(=O)CCl)c1cccc(C)c1`: the Potency was 20.6 µM (active) and the cell number change was -4.84%.
For `Cc1ccccc1OC(C)C(=O)N1CCC(Cc2ccccc2)CC1` (stereo not drawn), in that order: “inactive” and 12.1%.
For `Cc1ccc2c(c1)C1CN(C)CCC1N2S(=O)(=O)c1ccc(C#N)cc1` (stereo not drawn), in that order: “inactive” and -11.9%.
For `CCCN(C(=O)c1c(-c2ccccc2)noc1C)c1c(N)n(Cc2ccccc2)c(=O)[nH]c1=O`, in that order: 1.84 µM (active) and 9.83%.
Take `COc1ccc(N2CCN(CC(=O)c3ccc(Cl)cc3)CC2)cc1`: the Potency is 6.51 µM (active).
In the case of `CCCCc1nc2ccccc2c(=O)n1NC(=O)c1c(O)c2ccccc2n(C)c1=O`, the Potency result was “inactive” and the cell number change was -2.66%.
For `CCc1ccc(-c2cc(C)no2)cc1S(=O)(=O)Nc1ccccn1`, in that order: “inactive” and -19.5%.
For `CC(C)C(C(=O)Nc1ccc2c(c1)OCO2)N1C(=O)c2ccccc2C1=O` (stereo not drawn), in that order: “inactive” and -19.4%.
For `CCn1c(=O)n(CC)c2cc(N3CCCC3)c(NC(=O)c3ccc(C)cc3)cc21`, in that order: “inactive” and -23.8%.
